Measured values reported in PubChem BioAssay.
Several values for one entry are separate records, joined by “and”; a condition that tells them apart may be missing. Equal values may be shown once. Results filed as inconclusive are left out. Activity calls are given as the source filed them.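 The calls were made as follows, unless noted: active = normalized viability below 100% at a tested concentration; inactive = the rest.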

Columns and labels:
[1] = growth inhibition of DIPG glioma cells, dose response, cell-based, SU-DIPG-IV, MIPE4.0, CellTiter-Glo, qHTS (AID 1347063; cut-off not given, nearly all actives have AC50 up to about 30 µM;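 also: compound exposure lasted 48 hours before the viability readout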); conditions: SU-DIPG-IV viability, CellTiter-Glo ATP luminescence
[2] = growth inhibition of DIPG glioma cells, dose response, cell-based, JHH-DIPG-1, MIPE4.0, CellTiter-Glo, qHTS (AID 1347062; cut-off not given, nearly all actives have AC50 up to about 27 µM); conditions: JHH-DIPG-1 viability, CellTiter-Glo ATP luminescence
[3] = SU-DIPG-XXV glioma cell viability, MIPE5.0 library, qHTS (AID 1347068; cut-off not given, nearly all actives have IC50 up to about 30 µM;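 as to IC50: cells exposed to compound for 48 hours before viability readout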)
[4] = growth inhibition of DIPG glioma cells, dose response, cell-based, SU-DIPG-XIII, MIPE5.0, CellTiter-Glo, qHTS (AID 1347064; cut-off not given, nearly all actives have AC50 up to about 23 µM;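 also: cells exposed to compound for 48 hours before the viability read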); conditions: SU-DIPG-XIII viability, CellTiter-Glo ATP luminescence
[5] = viability loss in pontine glioma line – cell-based, SU-DIPG-XXV, MIPE5.0, CellTiter-Glo, qHTS, dose response (AID 1347065; cut-off not given, nearly all actives have AC50 up to about 26 µM;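 also: cells exposed to compound for 48 hours before ATP readout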); conditions: CellTiter-Glo ATP luminescence
[6] = JHH-DIPG-1 glioma cell viability, MIPE5.0 library, CellTiter-Glo luminescence, qHTS (AID 1347067; cut-off not given, nearly all actives have AC50 up to about 26 µM;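 also: cells exposed to compound for 48 hours before readout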); conditions: JHH-DIPG-1 glioma viability, CellTiter-Glo ATP luminescence
[7] = ovarian cancer cell viability with rucaparib, profiling panel, oncology-focused library, rucaparib conditional (AID 1508598); conditions: patient-derived ovarian cancer cells, CellTiter-Glo viability, 144 h, stronger effect = lower value
[8] = SU-DIPG-VI glioma cell viability, MIPE4.0 library, CellTiter-Glo luminescence, qHTS (AID 1347066; cut-off not given, nearly all actives have AC50 up to about 30 µM;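 also: cells exposed to compound for 48 hours before readout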); conditions: CellTiter-Glo ATP luminescence
[9] = sensitizers of A549 cells to miR-34 induction, primary screen, imaging, A549 dox-inducible miR-34, nuclei and caspase counts (AID 1347080;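 active = compounds whose cell count with miR-34 switched on is under 0.7 times the count with it off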); conditions: A549 miR-34 inducible, Hoechst nuclei count, 48 h
[10] = modifiers of HSF1 nuclear foci, imaging, Selleck Cancer Library (AID 1347162; in the data active = plate-normalised HSF1 focus index below about 0.46); conditions: human cells, at 10 µM; SSMD: measured here: HSF1 foci SSMD mean; cell count: measured here: cell number; plate-normalised HSF1 focus index: stronger effect = lower value
[11] = survival rescue of mitochondrial mutant cells in low glucose, primary screen, MELAS cybrids, Rieske KO mouse fibroblasts, CellTiter-Glo (AID 1508586;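 active = mean z-score across replicates of 1.96 or higher in either the MELAS or the Rieske mutant cell line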;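 also: z relative to plate mean and SD of compound and empty wells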)
[12] = at 0.000305 µM, OCI-C5x cells, with rucaparib 10 µM, 100% = cells with rucaparib alone
[13] = at 0.000305 µM, OCI-C5x cells, without rucaparib
[14] = at 0.000305 µM, OCI-P5x cells, with rucaparib 20 µM, 100% = cells with rucaparib alone
[15] = at 0.000305 µM, OCI-P5x cells, without rucaparib
[16] = at 0.00122 µM, OCI-C5x cells, with rucaparib 10 µM, 100% = cells with rucaparib alone
[17] = at 0.00122 µM, OCI-C5x cells, without rucaparib
[18] = at 0.00122 µM, OCI-P5x cells, with rucaparib 20 µM, 100% = cells with rucaparib alone
[19] = at 0.00122 µM, OCI-P5x cells, without rucaparib
[20] = at 0.00488 µM, OCI-C5x cells, with rucaparib 10 µM, 100% = cells with rucaparib alone
[21] = at 0.00488 µM, OCI-C5x cells, without rucaparib
[22] = at 0.00488 µM, OCI-P5x cells, with rucaparib 20 µM, 100% = cells with rucaparib alone
[23] = at 0.00488 µM, OCI-P5x cells, without rucaparib
[24] = at 0.0195 µM, OCI-C5x cells, with rucaparib 10 µM, 100% = cells with rucaparib alone
[25] = at 0.0195 µM, OCI-C5x cells, without rucaparib
[26] = at 0.0195 µM, OCI-P5x cells, with rucaparib 20 µM, 100% = cells with rucaparib alone
[27] = at 0.0195 µM, OCI-P5x cells, without rucaparib
[28] = at 0.0781 µM, OCI-C5x cells, with rucaparib 10 µM, 100% = cells with rucaparib alone
[29] = at 0.0781 µM, OCI-C5x cells, without rucaparib
[30] = at 0.0781 µM, OCI-P5x cells, with rucaparib 20 µM, 100% = cells with rucaparib alone
[31] = at 0.0781 µM, OCI-P5x cells, without rucaparib
[32] = at 0.313 µM, OCI-C5x cells, with rucaparib 10 µM, 100% = cells with rucaparib alone
[33] = at 0.313 µM, OCI-C5x cells, without rucaparib
[34] = at 0.313 µM, OCI-P5x cells, with rucaparib 20 µM, 100% = cells with rucaparib alone
[35] = at 0.313 µM, OCI-P5x cells, without rucaparib
[36] = at 1.25 µM, OCI-C5x cells, with rucaparib 10 µM, 100% = cells with rucaparib alone
[37] = at 1.25 µM, OCI-C5x cells, without rucaparib
[38] = at 1.25 µM, OCI-P5x cells, with rucaparib 20 µM, 100% = cells with rucaparib alone
[39] = at 1.25 µM, OCI-P5x cells, without rucaparib
[40] = at 5 µM, OCI-C5x cells, with rucaparib 10 µM, 100% = cells with rucaparib alone
[41] = at 5 µM, OCI-C5x cells, without rucaparib
[42] = at 5 µM, OCI-P5x cells, with rucaparib 20 µM, 100% = cells with rucaparib alone
[43] = at 5 µM, OCI-P5x cells, without rucaparib
[44] = stronger effect = lower value, cell number ratio, induced over uninduced
[45] = measured here: relative caspase fold change +Dox/-Dox
[46] = measured here: total cells with miR-34 induction, stronger effect = lower value
[47] = measured here: total cells without miR-34 induction
[48] = MELAS cybrid survival, CellTiter-Glo 48 h, stronger effect = higher value
[49] = Rieske KO mouse fibroblast survival, CellTiter-Glo 72 h

Q: For `COc1c(Cl)cc2c([nH]c3cnccc32)c1NC(=O)c1cccnc1C`, which AC50 [1] is on record?
A: Its AC50 is 2.96 µM (active).

Q: Which outcome [2] does the source give for `NS(=O)(=O)c1ccc(Nc2nc(OCC3CCCCC3)c3[nH]cnc3n2)cc1` here?
A: The outcome was “inactive”.

Q: And the outcome [3]?
A: The outcome was “inactive”.

Q: Which AC50 [4] does the source give for `CNC(=O)c1c(C)oc2cc(Oc3ncnc4cc(OC)c(OC)cc34)ccc12` here?
A: Its AC50 is 9.34 µM (active).

Q: And the AC50 [5]?
A: The AC50 was 6.61 µM (active).

Q: Which AC50 [1] does the source give for `Cc1c(C)n(Cc2ccc(-c3ccccc3C(=O)O)cc2)c2ccc(C(=O)N[C@@H](C)c3ccc([N+](=O)[O-])cc3)cc12` here?
A: The AC50 was 0.0372 µM (active).

Q: Which results are given for `CNc1nc(-c2ccc3c(N)n[nH]c3c2)cc(N2C[C@@H](C(=O)NC3CCCCC3)CC[C@H]2C)n1`?
A: AC50 [1]: 20.9 µM (active); AC50 [4]: 18.6 µM (active); AC50 [5]: 6.61 µM (active); AC50 [6]: 14.8 µM (active); viability [7, 12]: 103% (inactive); viability [7, 13]: 113% (inactive); viability [7, 14]: 103% (inactive); viability [7, 15]: 106% (inactive); viability [7, 16]: 124% (inactive); viability [7, 17]: 115% (inactive); viability [7, 18]: 97.7% (active); viability [7, 19]: 102% (inactive); viability [7, 20]: 116% (inactive); viability [7, 21]: 111% (inactive); viability [7, 22]: 100% (inactive); viability [7, 23]: 104% (inactive); viability [7, 24]: 119% (inactive); viability [7, 25]: 115% (inactive); viability [7, 26]: 92.7% (active); viability [7, 27]: 96.7% (active); viability [7, 28]: 117% (inactive); viability [7, 29]: 120% (inactive); viability [7, 30]: 102% (inactive); viability [7, 31]: 98.2% (active); viability [7, 32]: 107% (inactive); viability [7, 33]: 113% (inactive); viability [7, 34]: 91% (active); viability [7, 35]: 91.1% (active); viability [7, 36]: 112% (inactive); viability [7, 37]: 122% (inactive); viability [7, 38]: 90% (active); viability [7, 39]: 93.4% (active); viability [7, 40]: 67.5% (active); viability [7, 41]: 155% (inactive); viability [7, 42]: 22.3% (active); viability [7, 43]: 84.2% (active)

Q: What does the source list for `c1ccc(-c2oc3ncnc(NC[C@@H]4CCCO4)c3c2-c2ccccc2)cc1`?
A: AC50 [1]: 20.9 µM (active); AC50 [8]: 20.9 µM (active); outcome [3]: inactive

Q: For `O=C(Nc1cccnc1)N1CCC(Cc2cccc(Oc3ccc(C(F)(F)F)cn3)c2)CC1`, which outcome [2] is on record?
A: The outcome was “inactive”.

Q: And the outcome [3]?
A: The outcome was “inactive”.

Q: And the fold change [9, 44]?
A: Its fold change is 1.36 (inactive).

Q: What about the fold change [9, 45] of the same compound?
A: Its fold change is 0.837.

Q: What about the cell count [9, 46] of the same compound?
A: The cell count was 4250.

Q: What about the cell count [9, 47] of the same compound?
A: The cell count was 3120.

Q: And the SSMD [10]?
A: Its SSMD is 3.05.

Q: What about the cell count [10] of the same compound?
A: Its cell count is 7690.

Q: What about the plate-normalised HSF1 focus index [10] of the same compound?
A: The plate-normalised HSF1 focus index was 1.19 (inactive).

Q: What about the z-score [11, 48] of the same compound?
A: Its z-score is -0.261 (inactive).

Q: And the z-score [11, 49]?
A: Its z-score is -0.332.

Q: What about the viability [7, 12] of the same compound?
A: The viability was 111% (inactive).

Q: What about the viability [7, 13] of the same compound?
A: The viability was 123% (inactive).

Q: And the viability [7, 14]?
A: Its viability is 110% (inactive).

Q: What about the viability [7, 15] of the same compound?
A: The viability was 110% (inactive).

Q: What about the viability [7, 16] of the same compound?
A: The viability was 108% (inactive).

Q: What about the viability [7, 17] of the same compound?
A: Its viability is 129% (inactive).

Q: And the viability [7, 18]?
A: The viability was 111% (inactive).

Q: And the viability [7, 19]?
A: The viability was 99.8% (active).

Q: What about the viability [7, 20] of the same compound?
A: Its viability is 128% (inactive).

Q: What about the viability [7, 21] of the same compound?
A: Its viability is 120% (inactive).

Q: What about the viability [7, 22] of the same compound?
A: The viability was 112% (inactive).

Q: What about the viability [7, 23] of the same compound?
A: The viability was 102% (inactive).

Q: And the viability [7, 24]?
A: The viability was 116% (inactive).

Q: What about the viability [7, 25] of the same compound?
A: The viability was 118% (inactive).

Q: And the viability [7, 26]?
A: Its viability is 105% (inactive).

Q: And the viability [7, 27]?
A: Its viability is 102% (inactive).

Q: What about the viability [7, 28] of the same compound?
A: The viability was 114% (inactive).

Q: And the viability [7, 29]?
A: Its viability is 117% (inactive).

Q: And the viability [7, 30]?
A: Its viability is 103% (inactive).

Q: What about the viability [7, 31] of the same compound?
A: The viability was 102% (inactive).

Q: What about the viability [7, 32] of the same compound?
A: Its viability is 117% (inactive).

Q: What about the viability [7, 33] of the same compound?
A: Its viability is 117% (inactive).

Q: What about the viability [7, 34] of the same compound?
A: Its viability is 106% (inactive).

Q: What about the viability [7, 35] of the same compound?
A: The viability was 98.4% (active).

Q: And the viability [7, 36]?
A: Its viability is 134% (inactive).

Q: What about the viability [7, 37] of the same compound?
A: The viability was 129% (inactive).

Q: What about the viability [7, 38] of the same compound?
A: The viability was 100% (inactive).

Q: What about the viability [7, 39] of the same compound?
A: Its viability is 96.3% (active).

Q: What about the viability [7, 40] of the same compound?
A: Its viability is 126% (inactive).

Q: What about the viability [7, 41] of the same compound?
A: Its viability is 124% (inactive).

Q: What about the viability [7, 42] of the same compound?
A: The viability was 87.1% (active).

Q: And the viability [7, 43]?
A: Its viability is 85.5% (active).

Q: Which results are given for `Cc1cc(Cl)ccc1OCCCC(=O)NO`?
A: outcome [2]: inactive; outcome [3]: inactive; fold change [9, 44]: 0.893 (inactive) and 0.9 (inactive); fold change [9, 45]: 2.21 and 0.917; cell count [9, 46]: 6940 and 6970; cell count [9, 47]: 7770 and 7740; z-score [11, 48]: -0.389 (inactive); z-score [11, 49]: 0.796

Q: Which outcome [1] does the source give for `O=c1cc(CN2CCOCC2)occ1OCCCCCSc1ccnc2cc(C(F)(F)F)ccc12` here?
A: The outcome was “inactive”.

Q: What about the AC50 [4] of the same compound?
A: The AC50 was 18.6 µM (active).

Q: And the AC50 [5]?
A: The AC50 was 23.5 µM (active).

Q: And the AC50 [6]?
A: Its AC50 is 18.6 µM (active).

Q: And the IC50 [3]?
A: Its IC50 is 20.9 µM (active).

Q: And the fold change [9, 44]?
A: The fold change was 0.876 (inactive).

Q: What about the fold change [9, 45] of the same compound?
A: The fold change was 0.509.

Q: What about the cell count [9, 46] of the same compound?
A: Its cell count is 6290.

Q: What about the cell count [9, 47] of the same compound?
A: Its cell count is 7180.

Q: And the z-score [11, 48]?
A: Its z-score is -0.449 (inactive).

Q: What about the z-score [11, 49] of the same compound?
A: Its z-score is 0.747.
